Measured values from the supplement of paper PMC8975748.
Counter-ions that a name gives are not always drawn.

test system: Saccharomyces cerevisiae BY4741 SeMeCo community; test: z-score of subpopulation abundance vs DMSO median, subpopulation auxotrophic for HUM; higher = larger share of this subpopulation than in DMSO controls; details: 10 µM; 24 h; SM minimal medium; subpopulation (auxotrophy): HUM
Procedure: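 Fluorescent four-plasmid SeMeCo (self-establishing metabolically cooperating S. cerevisiae BY4741 community; plasmids pH-mRuby2, pL-mWasabi, pU-eCFP, pM-TagRFP657) was grown 24 h in minimal SM medium with each Selleck FDA-approved drug at 10 µM in 384-well plates. Cells were fixed and imaged by high-content confocal microscopy. For each auxotrophic subpopulation (and the prototroph), a z-score gives the deviation from the DMSO vehicle-control population median.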

Row | SMILES | z-score of subpopulation abundance
1 | O=c1[nH]c2ccccc2n1CCCN1CCC(n2c(=O)[nH]c3cc(Cl)ccc32)CC1 [Domperidone] | 0.44
2 | CC[N+](C)(CC)CCOC(=O)C(O)(c1ccccc1)c1ccccc1 [Methylbenactyzine Bromide] | -0.8
3 | C[C@@H]1O[C@@H](O[C@H]2C[C@@H](O)[C@]3(CO)[C@H]4[C@H](O)C[C@]5(C)[C@@H](C6=CC(=O)OC6)CC[C@]5(O)[C@@H]4CC[C@]3(O)C2)[C@H](O)[C@H](O)[C@H]1O [Ouabain] | -0.49
4 | CC[C@@]1(O)C(=O)OCc2c1cc1n(c2=O)Cc2cc3ccccc3nc2-1 [Camptothecin] | -0.54
5 | CC(C)N(CCC(C(N)=O)(c1ccccc1)c1ccccn1)C(C)C (centres undefined) [Disopyramide] | -0.19
6 | CCN1CC2(OC(=O)c3ccccc3NC(C)=O)CCC(OC)C34C1C(CC23)C1(O)CC(OC)C2CC4C1(O)C2OC (centres undefined) [Lappaconitine] | 0.34
7 | C=C[C@H]1CN2CC[C@H]1C[C@H]2[C@H](O)c1ccnc2ccccc12 [Cinchonidine] | 0.48
8 | CCN(C)C(=O)Oc1cccc([C@H](C)N(C)C)c1 [Rivastigmine Tartrate] | -0.85
9 | CN1[C@@H]2CC[C@H]1C[C@@H](OC(=O)[C@H](CO)c1ccccc1)C2 [Hyoscyamine] | -0.99
10 | CN(C)C(=O)Oc1ccc[n+](C)c1 [Pyridostigmine Bromide] | 0.11
11 | CN1C(=O)COc2c(C(=O)NC3CN4CCC3CC4)cc(Cl)cc21 (centres undefined) [Azasetron HCl] | 0.35
12 | CCN(CC)CCOC(=O)C(O)(c1ccccc1)c1ccccc1 [Benactyzine hydrochloride] | 0.98
13 | CN1c2ccccc2C(NCCCCCCC(=O)O)c2ccc(Cl)cc2S1(=O)=O (centres undefined) [Tianeptine sodium] | -0.16
14 | O=c1cccc2n1C[C@@H]1CNC[C@H]2C1 [Cytisine] | -0.61
15 | CN(C)C(=O)Oc1cccc([N+](C)(C)C)c1 [Neostigmine Bromide] | -0.37
16 | C#C[C@]1(O)C=C[C@H]2[C@@H]3CCC4=CC(=O)CC[C@@H]4[C@H]3CC[C@@]21CC [Gestodene] | -0.17
17 | Nc1ccncc1 [4-Aminopyridine] | -0.37

Row | SMILES | z-score of subpopulation abundance
18 | CC[C@H]1CN2CC[C@]3(C(=O)Nc4ccccc43)[C@@H]2C[C@@H]1/C(=C\OC)C(=O)OC [Rhynchophylline] | 0.73
19 | CC(C)=CCOc1c2occc2cc2ccc(=O)oc12 [Imperatorin] | -1.03
20 | CCOC(=O)Nc1ccc(NCc2ccc(F)cc2)cc1N [Retigabine] | -0.05
21 | CC(=O)OCC1=C(C(=O)O)N2C(=O)C(N)C2SC1 (centres undefined) [7-Aminocephalosporanic acid] | 0.03
22 | Cn1cc(C2=C(c3cn(C4CCN(Cc5ccccn5)CC4)c4ccccc34)C(=O)NC2=O)c2ccccc21 | -0.32
23 | O=C(O[C@H]1C[N+]2(CCCOc3ccccc3)CCC1CC2)C(O)(c1cccs1)c1cccs1 [Aclidinium Bromide] | 0.22
24 | Oc1cccc2cccnc12 [8-Hydroxyquinoline] | -0.54
25 | CC(C)(O)C(Cl)(Cl)Cl [Chlorobutanol] | -0.45
26 | CN1[C@@H]2C[C@@H](OC(=O)[C@H](CO)c3ccccc3)C[C@H]1[C@@H]1O[C@@H]12 [Scopolamine HBr trihydrate] | -0.05
27 | N[C@@H]1C[C@H]1c1ccccc1 [Tranylcypromine (2-PCPA) HCl] | -0.57
28 | CN1[C@@H]2CC[C@H]1C[C@@H](OC(=O)C(CO)c1ccccc1)C2 (some centres undefined) [Atropine sulfate monohydrate] | -0.27
29 | CC(NC(C)(C)C)C(=O)c1cccc(Cl)c1 (centres undefined) [Amfebutamone (Bupropion) HCl] | -0.74
30 | CN[C@@H]1[C@@H](O)[C@@H](O[C@@H]2[C@@H](O)[C@H](O[C@H]3O[C@H]([C@@H](C)O)[C@@H](O)[C@H](O)[C@H]3N)[C@@H](N)C[C@H]2N)OC[C@]1(C)O [Geneticin (G418 Sulfate)] | -0.88
31 | C[C@H]1O[C@H](O[C@H]2[C@H](O)[C@@H](O)[C@@H](O)[C@H](O)[C@@H]2O)[C@@H](N)C[C@@H]1NC(=N)C(=O)O [Kasugamycin hydrochloride] | -0.14
32 | Nc1nc(N)nc(NC2CC2)n1 [Cyromazine] | -0.23
33 | C[N+]12CCC(CC1)C(OC(=O)C(O)(c1ccccc1)c1ccccc1)C2 (centres undefined) [Clidinium Bromide] | -0.01
34 | CC[C@@H](C(N)=O)N1CCCC1=O [Levetiracetam] | -0.12
